Assay outcomes from PubChem.
RGS12 GoLoco inh: blocks human Gai1 binding to RGS12 GoLoco peptide, red readout; P63096; Gai1:RGS12 GoLoco peptide FP, rhodamine, 10 min; Potency, µM (doses to about 61.6 µM), inactives show top-dose activity, negative = inhibition, usual class: inhibitors; hit rate 0.44% among 230,000; AID 880; active means well fitted inhibition curve with a large enough effect, not every such curve was filed as active; inactive means no such curve, though single readings can be large or run the other way; further: potency means the concentration at half of the fitted maximal effect; on the % scale 0 is the no-effect control and ±100 the full control effect; nearly all actives have a fitted effect of over 30% in size
HTT aggregate: reduces HttQ103-GFP aggregates in PC12 cells; hit rate 1.1% among 220,000; PC12 HttQ103-GFP aggregates, Acumen cytometry, 40 h; Potency, µM (highest dose often 46.1 µM), for inactives: at the highest dose activity change, negative = inhibition, actives largely listed as inhibitors; active means well fitted curve in the direction sought with a large enough effect; inconclusive means small, poorly fitted or top-dose-only effect, or another doubt; inactive means no such curve, though single readings can be large; an effect the other way counts as inactive or inconclusive; further: potency means the concentration at half of the fitted maximal effect; on the % scale 0 is the no-effect control and ±100 the full control effect; nearly all actives have a fitted effect of over 60% in size
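Compounds (qHTS titration) were added to PC12 cells expressing an ecdysone-driven HTT exon 1 Q103–GFP fusion after induction with 100 nM tebufenozide. Aggregate formation was measured as GFP objects in cell lysates.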
HTT ATP protect: protects HTT-Q103 PC12 cells, measured by ATP; AID 1471; Potency, µM (highest dose often 56.4 µM), for the others: cytoprotection (ATP increase), most hits filed as activators; hit rate 0.14% among 230,000; PC12 HTT-Q103 induced, cytoprotection, ATP luminescence, 40 h; active means well fitted curve in the direction sought with a large enough effect; inconclusive means small, poorly fitted or top-dose-only effect, or another doubt; inactive means no such curve, though single readings can be large; an effect the other way counts as inactive or inconclusive; further: potency means the concentration at half of the fitted maximal effect; % of control where 0% means no effect; nearly all actives have a fitted effect of over 45% in size
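Huntington model: PC12 line, ecdysone-inducible HTTQ103 exon1–GFP, tebufenozide 100 nM. Test articles in a dose series. Endpoint luminescence from cellular ATP.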
ALDH1A1 block: ALDH1A1 (human) enzyme inhibition; Purified ALDH1A1, NADH fluorescence, propionaldehyde substrate; AID 1030; P00352; Potency, µM (titrated, usually from 75.3 µM), without a hit: at the top dose activity, negative = inhibition, most hits filed as inhibitors; hit rate 7.3% among 220,000;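 further: potency means the concentration at half of the fitted maximal effect; plate controls were no enzyme wells and a reference inhibitor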
HPGD block: HPGD (human) dehydrogenase inhibition; P15428; purified HPGD, NADH fluorescence kinetic, PGE2 substrate; Potency, µM, for inactives: top-dose activity change, negative = inhibition, hits mostly inhibitors; hit rate 4.3% among 150,000; AID 894; further: potency means the concentration at half of the fitted maximal effect; on the % scale 0 is the no-effect control and ±100 the full control effect
Target sequence (P15428 whole entry, looked up): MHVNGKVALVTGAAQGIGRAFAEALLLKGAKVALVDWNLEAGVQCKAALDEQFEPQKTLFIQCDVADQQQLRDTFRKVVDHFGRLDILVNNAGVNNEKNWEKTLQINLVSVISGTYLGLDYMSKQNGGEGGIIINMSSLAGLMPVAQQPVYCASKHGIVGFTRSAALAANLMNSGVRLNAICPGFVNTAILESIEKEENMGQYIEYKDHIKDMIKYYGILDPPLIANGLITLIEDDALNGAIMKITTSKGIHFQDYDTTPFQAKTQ
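NADH formation kinetics: reaction with 30 uM PGE2 and 1 mM NAD+ (final), 20 nM enzyme, Tris-HCl pH 8 with Tween 20, after 15 min compound preincubation at room temperature. Fluorescence change, last versus first of five reads.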
PNC assembly inh: inhibitors of perinucleolar compartment assembly; PC3M PTB-GFP, PNC prevalence imaging, 16 h; stronger effect = lower value; activity change (PNC), negative = inhibition, % at 10 µM; hit rate 3.1% among 140,000; AID 2417;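 active means readout at or below -70, meaning at least 70% loss of cells showing the perinucleolar compartment, a nuclear body marking cancer cells; inconclusive means readout between -30 and a set limit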;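 further: plate controls were DMSO wells for no effect and camptothecin positive control wells for full effect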
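PC3M cells stably expressing PTB-GFP, 750–1000 cells/well, treated 16 h at 37 °C with compound (23 nl of library stock), in duplicate. After paraformaldehyde fixation and Hoechst stain, imaged at 20x; PNC prevalence scored by image analysis.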
Numbers without * were called inactive; [ ] = remark or other dose. The list is not random: actives were taken first. Their share in the collection is about 11%. Unless noted, the call rests on the fitted dose curve; in most records, active means well fitted inhibition curve with a large enough effect (not every such curve was filed as active); inconclusive means small, poorly fitted or top-dose-only effect, or another doubt; inactive means no such curve, though single readings can be large or run the other way.

`Cc1cc(C)n(-c2nc3sc4c(c3c3nnc(SCC(N)=O)n23)CC(C)(C)OC4)n1` gave RGS12 GoLoco inh 8%, HTT aggregate 11%, HTT ATP protect -4%[10 µM], ALDH1A1 block -1%, HPGD block -28% and PNC assembly inh -100*.
`Cn1c(COc2ccc(Cl)cc2)nnc1SCc1ncc(-c2ccccc2)o1` gave RGS12 GoLoco inh -8%, HTT aggregate 15%[9.22 µM], HTT ATP protect -49%[10 µM], ALDH1A1 block 20µM*, HPGD block -5% and PNC assembly inh inconclusive.
Screening Cc1ccc(NC(=O)c2cc(N3C(=O)C4CC=CCC4C3=O)ccc2N2CCOCC2)cc1Cl (configuration not stated) returned RGS12 GoLoco inh 0%, HTT aggregate inconclusive, HTT ATP protect -44%, ALDH1A1 block 28µM*, HPGD block -28% and PNC assembly inh inconclusive.
`COCCNc1cc(-c2ccccc2CN(C)C)ncn1` gave RGS12 GoLoco inh 4%, HTT ATP protect 5%, ALDH1A1 block -11% and HPGD block -27%.
`Cc1n(C)c2cc(Cl)ccc2[n+]1Cc1ccccc1` gave RGS12 GoLoco inh 5%, HTT aggregate -16%, HTT ATP protect -11% and ALDH1A1 block 7%.
For CCN(CC)CCNC(=O)c1cc2cc(Br)ccc2s1 the results were RGS12 GoLoco inh 11%, HTT aggregate -11%, HTT ATP protect -2%[10 µM] and ALDH1A1 block 4%.
`CC(C)=CCC/C(C)=C/CO/N=C1/C[C@@H](O)[C@@H](O)[C@@H]2[C@@H]3C(=O)N(C4CCCCC4)C(=O)[C@H]3CC[C@H]12` gave HTT ATP protect -5%[10 µM] and ALDH1A1 block -2%[13.5 µM].
`S=c1[nH]nc(-c2ccco2)n1/N=C/C=C/c1ccccc1` gave RGS12 GoLoco inh 14%, HTT aggregate 7%, HTT ATP protect -27%, ALDH1A1 block inconclusive, HPGD block 14µM* and PNC assembly inh 0.
Screening O=C(NN=C1CCCCCCC1)c1ccc2ccccc2n1 returned RGS12 GoLoco inh 1%, HTT aggregate 14%, HTT ATP protect -11%[10 µM] and ALDH1A1 block 1.6µM*.
For O=C(/C=C/c1ccccc1)Oc1cccc(C(=S)N2CCOCC2)c1 the results were RGS12 GoLoco inh 1%, HTT aggregate -11%, HTT ATP protect 1% and ALDH1A1 block 4.5µM*.
For Cc1oc(-c2cccs2)nc1CSCC(=O)NC1CC1 the results were RGS12 GoLoco inh -7%, HTT aggregate -3%, HTT ATP protect 8%, ALDH1A1 block inconclusive, HPGD block inconclusive and PNC assembly inh inconclusive.
CC1CCCN(c2ccc(C(=O)OCn3nnc4ccccc4c3=O)cc2[N+](=O)[O-])C1 (configuration not stated) was read as RGS12 GoLoco inh -1%, HTT aggregate -7%, HTT ATP protect -13%[10 µM], ALDH1A1 block -2%, HPGD block 16µM* and PNC assembly inh -22.
`COc1ccccc1-c1cc(=O)c2cc(O)ccc2o1` gave RGS12 GoLoco inh 3%, HTT ATP protect 2%[1.9 µM], ALDH1A1 block 17% and HPGD block 16µM*.
`Cc1sc(NC(=S)NC(=O)c2ccco2)c(C(N)=O)c1C` gave RGS12 GoLoco inh 56%, HTT aggregate 3%, HTT ATP protect -86% and ALDH1A1 block 3.2µM*.
Screening CCn1c(=O)c(-c2ccccc2)c(O)c2ccccc21 returned RGS12 GoLoco inh 2%, HTT aggregate -7%[9.22 µM], HTT ATP protect 12%, ALDH1A1 block 0%, HPGD block -6% and PNC assembly inh -11.
For CCCCC/C=C\C/C=C\C/C=C\CCCCC(N)=O the results were RGS12 GoLoco inh 3%, HTT ATP protect 24%, ALDH1A1 block 7% and HPGD block -7%.
CC(C)CNC(=O)c1cc(-c2ccc(Cl)c(Cl)c2)on1 was read as RGS12 GoLoco inh 2%, HTT aggregate 18%, HTT ATP protect -16%, ALDH1A1 block -12%, HPGD block -11% and PNC assembly inh 29.
Screening O=C(O)c1ccc2c(c1)C(=O)N(CCC1=CCCCC1)C2=O returned RGS12 GoLoco inh 1%, HTT aggregate 0%, HTT ATP protect -18%, ALDH1A1 block -10%, HPGD block -18% and PNC assembly inh inconclusive.
